Vaccinia mCherry = inhibitors of vaccinia virus infection (mCherry reporter signal); Vaccinia virus mCherry reporter infection, fluorescence; Potency, µM (titrated, usually from 36.5 µM), inactives show at the top dose activity change, negative = inhibition, hits mostly inhibitors; 310,000 compounds, 0.63% hits; calls by dose curve; tested in A549 cells; also: nearly all actives have a fitted effect of over 35% in size
Pf growth 48h = inhibits P. falciparum growth in the first generation, 48 h. P. falciparum luciferase growth in erythrocytes, 48 h. 310,000 compounds, 5.9% hits. Potency, µM (top dose mostly 28.7 µM), for inactives: top-dose activity change, negative = inhibition, hits mostly inhibitors
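In quantitative HTS format, infected erythrocytes bearing luciferase-reporter parasites were treated for a single generation at 37 C. Luminescence after adding detection reagent served as the growth measure.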
AMA1 RON2 block = disrupts binding of P. falciparum AMA1 to RON2; Potency, µM (titrated, usually from 58.2 µM), for the others: at the top dose activity change, negative = inhibition, hits mostly inhibitors; 360,000 compounds, 0.2% hits; AlphaScreen AMA1-biotinylated RON2 peptide binding;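 also: 0% = vehicle wells and -100% = peptide control; nearly all actives have a fitted effect of over 45% in size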
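AMA1 (3D7) with his tag at 25 nM final met compounds first, then biotinylated RON2 peptide at 25 nM; detection used donor plus acceptor beads, 10 µg/mL apiece, read by AlphaScreen after 30 min at room temperature.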
Vaccinia Venus = inhibitors of vaccinia virus (Venus reporter). Potency, µM (titrated, usually from 36.5 µM), without a hit: top-dose activity change, negative = inhibition, most hits filed as inhibitors. 330,000 compounds, 0.46% hits. Vaccinia virus Venus reporter expression, fluorescence; calls by dose curve; tested in A549 cells; also: nearly all actives have a fitted effect of over 30% in size
Pf growth 96h = P. falciparum growth inhibition at 96 hour, primary screen for plastid delayed-death inhibitors; 320,000 compounds, 6.9% hits; AID 504834; Potency, µM (highest dose often 28.7 µM), without a hit: at the highest dose activity change, negative = inhibition, hits mostly inhibitors; P. falciparum luciferase reporter growth, 96 h
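Luminescence readout: decreased luciferase signal marks inhibited growth of reporter-expressing P. falciparum in infected red cells (2% hematocrit, 0.05% parasitemia final), exposed to compound two generations (96 h, 37 C, 5% CO2).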
* = called active by the depositor; i = inactive; ? = inconclusive; . = no result given; [ ] = remark or other dose. In the library only some 8.7% were active in any assay of this set; here they are far more common. Unless noted, calls follow the shape of the dose curve; as a rule, active = well fitted curve in the direction sought with a large enough effect; inconclusive = small, poorly fitted or top-dose-only effect, or another doubt; inactive = no such curve, though single readings can be large; an effect the other way counts as inactive or inconclusive. Unless noted, % is scaled to controls: 0 for no effect and ±100 for the full control effect; potency is read from the fitted curve at half-maximal effect.

SMILES	Vaccinia mCherry	Pf growth 48h	AMA1 RON2 block	Vaccinia Venus	Pf growth 96h
C#CCN(C[C@@H]1[C@@H](OC(=O)Nc2cccs2)[C@@H](OC(=O)Nc2cccs2)Cn2c(=O)ccc(=O)n21)S(=O)(=O)c1ccc(C)cc1	?	.	-2.1%	8.91µM*	.
COc1ccc(C2CCCN2C(=S)Nc2ccc(C)cc2Cl)cc1OC (stereo unspecified)	i	-26.8%	0.3%	0.9%	13.9%
O=C(NCCOc1ccc(Cl)cc1)C1CCCCC1	i	11.7µM*	1.0%	-23.6%	19.4%
CCN1CCN(c2cc(C)c3cc(NC(=O)/C=C/c4ccc(C)cc4)ccc3n2)CC1	-27.3%	.	.	-29.1%	.
O=C(c1cccc([N+](=O)[O-])c1)N1c2ncnn2C2(CCCCC2)[C@@H]2CCCC[C@@H]21	-10.4%	.	.	-3.9%	.
CCOc1ccc(C2CC(c3ccccc3C)n3nc(N)nc3N2)cc1 (stereo unspecified)	-2.0%	-28.3%	16.3%	0.2%	?
COCCCC1CCN(C(=O)C2CCC(=O)N(CC3CCCCC3)C2)CC1 (stereo unspecified)	i	2.0%	11.5%	-19.0%	1.47µM*
Cc1ccc(/C=C(\C#N)C(=O)NCC2CCCO2)o1 (stereo unspecified)	.	47.7%	6.4%	.	1.4%
CCn1c(Cc2ccccc2)nnc1SCC(=O)Nc1cc(C)on1	.	-13.8%	2.7%	.	8.28µM*
CN(Cc1ccccc1)C(=O)CCC1CCN(S(C)(=O)=O)CC1	-14.6%	0.0%	0.2%	1.9%	11.7µM*
COc1ccc(C(=O)N/N=C2\CCc3ccccc32)cc1OC	?	-10.3%	47.9%	-5.3%	-12.5%
Cc1ccc(CCNC(=O)Cn2ncc3c(=O)oc4ccccc4c32)cc1	-11.7%	.	.	-5.7%	.
Cc1ccc(NC(=O)Cn2c(=O)n(CCC(=O)N3CCc4ccccc4C3)c(=O)c3ccccc32)cc1	-13.2%	.	.	-11.6%	.
COc1cccc(N/C(SC)=C(/C#N)C(=O)NCc2cccs2)c1	-10.6%	8.5%	-11.6%	-12.0%	16.4%
Nc1ccc(-c2cnc(N)c(C(=O)c3cccnc3)n2)cn1	?	.	-5.8%	10µM*	.
COc1ccc(CN(C(=O)c2oc3ccccc3c2C)C2CCS(=O)(=O)C2)cc1OC (stereo unspecified)	.	?	-7.9%	-21.0%	6.6%
COc1ccccc1N(Cc1ccccc1)S(=O)(=O)c1cccc(C(=O)O)c1	i	-2.8%	15.6%	-5.4%	-21.4%
Clc1ccccc1CN(Cc1ccco1)Cc1nnnn1C1CCCC1	.	7.38µM*	-8.6%	.	11.7%
COc1ccc(CCNC(=O)C2c3ccccc3C(=O)N2Cc2ccccc2)cc1OC (stereo unspecified)	-9.6%	.	.	-7.6%	.
CCC(=O)Nc1nc2ccccc2n1CCN1CCOCC1	-17.0%	11.8%	44.8%	-6.0%	9.5%
CCOC(=O)c1c(-c2ccccc2)csc1NC(=O)c1ccc(S(=O)(=O)N2CC(C)OC(C)C2)cc1 (stereo unspecified)	.	10.4µM*	17.9%	.	9.28µM*
CCNC(=O)C1CCCN(c2nn3cc(-c4ccc(C)cc4)nc3s2)C1 (stereo unspecified)	-14.1%	.	.	-8.7%	.
Cc1ccccc1-n1nc2c(c1NC(=O)c1c(-c3ccccc3Cl)noc1C)CSC2	1.5%	11.7µM*	-13.5%	9.7%	?
CCOC(=O)c1sc(-c2ccc(F)cc2)cc1NC(=O)Nc1ccccc1OC	-10.5%	?	-2.4%	-5.2%	8.28µM*
COc1cccc(C(=O)Nc2ccc3nc(N4CCOCC4)cc(C)c3c2)c1	-7.8%	14.7µM*	-2.7%	-4.6%	0.465µM*
SMILES	Vaccinia mCherry	Pf growth 48h	AMA1 RON2 block	Vaccinia Venus	Pf growth 96h
CC1=C(C(=O)Nc2ccccc2)C(c2cccc(Cl)c2)n2nc(SCC(=O)c3ccc(C)cc3)nc2N1 (stereo unspecified)	-9.4%	.	.	-4.5%	.
O=C(Nc1cccc(S(=O)(=O)N2CCCC2)c1)c1cccnc1	11.5%	2.6%	-0.1%	0.7%	19.2%
CC(=NNC(=O)c1ccncc1)c1ccc(O)cc1O	?	.	66.5%	?	.
COc1cccc2cc(-c3nc(Nc4cccc(C)c4)sc3C)c(=O)oc12	-13.4%	.	.	-9.3%	.
Cc1n(CC(=O)c2ccc(F)cc2)c2ccccc2[n+]1C	i	3.7µM*	5.5%	-12.0%	?
Cc1ccc(Nc2nc(-c3ccc(S(=O)(=O)N4CCCC4)cc3)cs2)cc1C	.	1.85µM*	-19.4%	.	1.65µM*
COc1ccc(OC)c(N/C(=N/c2nc(C)cc(C)n2)NC(C)=O)c1	.	11.4%	0.1%	.	11.3%

Screens: PubChem, National Center for Advancing Translational Sciences (NCATS)
